# Source: PubChem (National Center for Advancing Translational Sciences (NCATS))
# Pf growth 48h = inhibits P. falciparum growth in the first generation, 48 h; P. falciparum luciferase growth in erythrocytes, 48 h; Potency, µM (highest dose often 28.7 µM), without a hit: at the top dose activity change, negative = inhibition, actives largely listed as inhibitors; 310,000 compounds, 5.9% hits; AID 504832; further: potency means the concentration at half of the fitted maximal effect; on the % scale 0 is the no-effect control and ±100 the full control effect
#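 Luciferase-expressing P. falciparum in infected erythrocytes (2% hematocrit, 0.1% parasitemia final) in RPMI 1640/0.5% Albumax were exposed to compound for 48 hours at 37 C, 5% CO2; growth read as luminescence.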
# NS1 function inh = inhibitors of influenza NS1 protein function | Potency, µM (doses to about 46.1 µM), for the others: top-dose activity, positive = more growth | 270,000 compounds, 0.4% hits | AID 2326; calls by dose curve; further: potency means the concentration at half of the fitted maximal effect; actives are rising curves; nearly all actives have a fitted effect of over 50% in size
#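 In this qHTS, NS1 from influenza A is expressed in budding yeast, where it slows growth. Cells are switched from glucose to 2% galactose medium (pH 6.0, -URA), treated with compound, and growth recovery is read at OD600.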
# Sm TGR block = S. mansoni TGR enzyme inhibition; purified TGR, DTNB reduction, TNB absorbance 405 nm; Potency, µM (doses to about 114 µM), for the others: at the top dose activity change, negative = inhibition, actives largely listed as inhibitors; 360,000 compounds, 3% hits; AID 485364; further: potency means the concentration at half of the fitted maximal effect; on the % scale 0 is the no-effect control and ±100 the full control effect; nearly all actives have a fitted effect of over 60% in size
#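 Kinetic colorimetric format: TGR-catalysed, NADPH-driven DTNB reduction monitored via TNB absorbance. Enzyme dispensed at 20 nM; compound exposure 15 min at room temperature before reaction start.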
# CHX counter = counter-screen hit for Shiga toxin inhibitors, cycloheximide | cell reporter, cycloheximide protein synthesis inhibition counterscreen | max response, % | 300,000 compounds, 12% hits; in the data active means max response mostly above about 13%, no sharp cut-off; inactive means mostly below about 14%; further: read at 38.3 µM for the half of the compounds with a filed dose; 0% is about no effect
# Pf growth 96h = inhibits malaria parasite growth, 96 h | Potency, µM (series often up to 28.7 µM), inactives show at the top dose activity change, negative = inhibition, usual class: inhibitors | P. falciparum luciferase reporter growth, 96 h | AID 504834 | 320,000 compounds, 6.9% hits; further: potency means the concentration at half of the fitted maximal effect; on the % scale 0 is the no-effect control and ±100 the full control effect
#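 96 h incubation, 37 C, 5% CO2, of luciferase-reporter P. falciparum-infected RBCs (2% hematocrit, 0.05% parasitemia final) with test compounds; endpoint luminescence.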
# Shiga inhibitor = Shiga toxin inhibition; 290,000 compounds, 9.2% hits; inhibition, % at 38.7 µM; Vero cells, Shiga toxin protein synthesis inhibition reporter; in the data active means inhibition mostly above about 28%, no sharp cut-off; inactive means mostly below about 43%; further: 0% is about no effect
# * hit, by the source's call; u = inconclusive; x = no result given. Only some compounds are listed: those with a hit (about 21% of all), similar ones and a draw of the others. Unless noted, the call rests on the fitted dose curve; in most records, active means well fitted curve in the direction sought with a large enough effect; inconclusive means small, poorly fitted or top-dose-only effect, or another doubt; inactive means no such curve, though single readings can be large; an effect the other way counts as inactive or inconclusive.
SMILES,Pf growth 48h,NS1 function inh,Sm TGR block,CHX counter,Pf growth 96h,Shiga inhibitor
COCCCn1c(CCC(=O)O)ccc1-c1cccs1,-25.3%,4.8%,8.91µM*,-4.4,x,11.7
Cc1nc2nc(SCC(=O)c3cccc([N+](=O)[O-])c3)[nH]c2cc1Br,u,u,-22.6%,31.4*,11.7µM*,29.8*
COc1nc(N=C(N)N)nc2ccc(C)cc12,2.62µM*,7.3%,-5.0%,-0.5,u,-13.6
O=C(Nc1ccc(N2CCCCC2)cc1)c1ccc(F)cc1F,69.2%,-0.8%,0.1%,41.8*,446.9%,44.8*
CCOC(=O)c1ccc(NC(=O)Nc2ncc(Cl)cc2Cl)cc1,3.5%,-5.7%,39.8µM*,16.5*,9.5%,22.3
Cc1ccc(S(=O)(=O)Nc2ccc(C(=O)N3CCN(c4ccccc4O)CC3)cc2)cc1[N+](=O)[O-],14.7µM*,x,-34.3%,x,-84.1%,x
CCC(C)[C@H]1CNCCN1CCC12CC3CC(CC(C3)C1)C2 (some centres not stated),u,x,-14.2%,x,u,x
COc1cc(O)c(C(CCN2CCCC2)c2cc(OC)c(OC)c(OC)c2)c(OC)c1 (configuration not stated),4.15µM*,-9.0%,u,-3.0,2.94µM*,-9.5
CCOC(=O)c1ccc(NC(=O)C(C)N2C(=O)c3ccccc3C2=O)cc1 (configuration not stated),11.7%,-33.9%,-4.5%,-0.8,u,49.4
O=C(CNC(=O)c1cc(Cl)nc2ccccc12)Nc1ccccc1Br,u,x,1.2%,x,u,x
COc1c2ccoc2nc2c(OC)cccc12,x,-36.6%,1.9%,16.4,18.4%,44.5*
Cc1cccn2c(=O)c(C(=O)NCCCN3CC(C)CC(C)C3)c(O)nc12 (configuration not stated),2.08µM*,x,-3.3%,x,0.828µM*,x
COc1cccc(C(=O)NCCNC(=O)c2cnccn2)c1,6.1%,-1.3%,4.6%,-5.5,0.0%,8.5
CC(=O)Nc1ccc2nc(SCC(=O)N3CCOCC3)sc2c1,19.0%,x,-2.4%,14.9,0.0%,2.7
O=C(NCCc1c[nH]c2ccccc12)c1ccco1,27.7%,-5.9%,-4.9%,18.0*,50.9%,26.2
CCCn1nnc(NC(=O)c2ccc(OCC)c(Cl)c2)n1,13.1µM*,-11.6%,0.5%,20.3*,19.6%,33.1
COc1cccc(CNC(=O)c2ccc(NS(=O)(=O)c3ccc4[nH]c(=O)[nH]c4c3)cc2)c1,9.3%,x,4.6%,x,9.7%,x
CCc1ccc(NC(=O)c2ccc3oc(=O)n(Cc4ccccc4)c3c2)cc1,x,x,4.6%,x,x,x
CCc1ccc(C(=O)CC2(O)C(=O)N(Cc3ccc(C)cc3)c3ccccc32)cc1 (configuration not stated),x,x,-1.9%,x,x,x
Cc1occc1C(=O)Nc1ccccc1C(=O)O,9.5%,-88.0%,0.0%,20.1*,126.2%,48.2
Cc1ccc(SCN2CCCCC2)cc1 (tested in a mixture with another compound),x,-10.6%,x,x,x,x
Cc1ccc(-c2cc(C(=O)N3CCCc4ccccc43)c3ccccc3n2)cc1,8.28µM*,-54.2%,-4.6%,-1.8,x,-13.0
COc1ccc(S(=O)(=O)Nc2cccc(F)c2C)cc1C(=O)N1CCOCC1,17.1%,x,-4.2%,7.1,u,29.5
CC1CCOC(c2coc3ccccc3c2=O)O1 (configuration not stated),161.6%,3.4%,-6.7%,58.7*,181.6%,54.0*
CCCNC(=O)CN(C)S(=O)(=O)c1ccc(F)cc1,-8.2%,u,-5.9%,12.8,12.4%,16.0
SMILES,Pf growth 48h,NS1 function inh,Sm TGR block,CHX counter,Pf growth 96h,Shiga inhibitor
C/C(=N\NC(=O)c1cccc(O)c1)c1cccc(NC(=O)c2ccc(F)cc2)c1,34.2%,-5.8%,1.2%,40.9*,-11.7%,68.3*
Cc1ccc(SCCNC(=S)Nc2cc(C)cc(C)c2)cc1,x,-110.2%,-3.3%,-2.1,u,-14.0
CC(=O)c1sc2nc(-c3ccccc3)cc(C)c2c1N,-0.4%,1.1%,u,-1.9,-19.9%,-12.2
CN(Cc1cc(=O)n2ccsc2n1)c1ccccc1,11.4%,2.1%,19.5%,2.1,-25.8%,-2.5
CCOC(=O)C1(CCOc2ccccc2)CCN(Cc2cccc(OC)c2O)CC1,0.586µM*,22.7%,-4.3%,-1.3,-21.8%,-0.1
COc1cc(CNc2ccc(O)cc2)cc(Br)c1OCc1ccccc1,u,0.2%,-23.4%,-1.8,59.6%,-3.5
CCOc1ccc(N2C(=O)CC(NC3CCCCNC3=O)C2=O)cc1 (configuration not stated),8.9%,-3.8%,22.4µM*,-3.9,-17.4%,8.6
NC(=NCCc1ccccc1)NS(=O)(=O)c1ccc2ccccc2c1,15.7%,-7.6%,-11.5%,-2.1,41.6%,-6.4
COC(=O)c1ccc(-c2nc(-c3ccc(Br)o3)no2)cc1,x,0.3%,-19.3%,20.6*,-14.5%,29.9
O=C(Nc1ccc(Cl)c(Cl)c1)OCc1cnc(Cl)s1,31.1%,14.0%,7.8%,20.1*,-6.0%,15.2
Cc1ccc(NC(=O)CCCOc2ccccc2)cc1S(=O)(=O)N1CCOCC1,10.4µM*,x,5.0%,x,u,x
Cc1ccccc1CNC(=O)c1ccc(CN2CC(=O)N3CCCCC3C2=O)cc1 (configuration not stated),x,x,-5.0%,x,x,x
O=C(Nc1ccccc1-c1nc2ccccc2s1)c1ccc(F)cc1,x,x,9.9%,x,x,x
COC(=O)c1cc(C(=O)Nc2nc3ccccc3[nH]2)cc([N+](=O)[O-])c1,u,-8.0%,4.5%,16.5,u,48.5*
CCN1CCc2nc(NC(=O)CC(c3ccccc3)c3ccccc3)sc2C1,5.86µM*,17.4%,u,-3.7,10.4µM*,-1.5
COc1ccc(CC(=O)OCC(=O)c2ccc(OC)c(OC)c2)cc1,-1.1%,x,8.3%,x,17.7%,x
Cc1nnc(SCC(=O)NC2CCCCCC2)n1C,3.8%,22.3%,-1.3%,-1.3,11.2%,4.7
CN(CCc1ccccc1)C(=O)c1cc(COc2ccc(F)cc2Cl)on1,8.5%,-11.8%,-8.8%,43.3*,u,74.5*
CCc1nc(SC)ncc1C(=O)N1CCN(c2cc(Cl)ccc2C)CC1,x,x,-17.9%,x,x,x
Cc1cc(-c2c(C)[nH]n(-c3ccccc3)c2=O)n[nH]1,-17.1%,-6.6%,x,-2.2,u,36.4
